Values without a mark were called inactive. How the calls were made is not given here.
These compounds were tested against Pantothenate synthetase (Mycobacterium tuberculosis (strain ATCC 25618 / H37Rv)) (UniProt P9WIL5) (assay: Recombinant Mtb pantothenate synthetase (PanC) inhibitors, coupled enzyme, confirmatory (AID 375;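 further: 0% = full reaction with vehicle and 100% = no enzyme background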)). Conditions: coupled enzyme assay; at 10 µM, active compounds read high.
Sequence of Pantothenate synthetase (Mycobacterium tuberculosis (strain ATCC 25618 / H37Rv)) (P9WIL5 whole entry, looked up): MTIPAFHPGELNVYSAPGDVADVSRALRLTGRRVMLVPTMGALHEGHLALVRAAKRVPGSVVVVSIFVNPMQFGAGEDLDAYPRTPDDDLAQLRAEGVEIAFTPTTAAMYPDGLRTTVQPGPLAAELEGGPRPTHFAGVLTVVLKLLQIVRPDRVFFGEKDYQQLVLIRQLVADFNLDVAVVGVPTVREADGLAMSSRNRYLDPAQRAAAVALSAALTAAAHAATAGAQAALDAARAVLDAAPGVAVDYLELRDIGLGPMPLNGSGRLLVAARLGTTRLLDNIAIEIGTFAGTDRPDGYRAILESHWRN

Row | Compound | inhibition
1 | CCN1C(=O)NC(c2cc(Br)ccc2OC)C(C(=O)OC)=C1C (stereo not given) | 0%
2 | Cc1cc(/C=N/n2cnnc2)c(C)n1-c1cccc(Cl)c1 | 0%
3 | COc1ccccc1C(=O)N1CCN(CCc2ccccc2)CC1 | 6%
4 | CC1CCN(CCCNC(=O)c2cn(C)c3ccc(S(=O)(=O)N4CCCC4)cc3c2=O)CC1 | 0%
5 | Cn1c(CNc2nc(-c3ccccc3)cs2)nnc1SCC(=O)N1CCc2ccccc21 | 0%
6 | COc1cc(C(=O)N2c3ccccc3CC2C)cc(OC)c1OC (stereo not given) | 0%
7 | O=C(CSc1nnc(-c2ccccn2)n1Cc1ccccc1)N1CCCC1 | 0%
8 | COCC(C)NC(=O)CCS(=O)(=O)c1nc(-c2ccc(OC)cc2)cc(C(F)(F)F)n1 (stereo not given) | 0%
9 | CCOCCn1cnc2sc(C(=O)Nc3nc(C)c(C(=O)OCC)s3)c(C)c2c1=O | 13%
10 | CN(C)c1ccc(C=Nc2ccc(N(C)C)cc2)cc1 | 0%
11 | Cc1cccc(Cn2c(SCCN3CCCCC3)nc3c2c(=O)[nH]c(=O)n3C)c1 | 0%
12 | COc1ccc(OC)c(C(=O)COC(=O)c2cc(C)oc2C)c1 | 11%
13 | COc1ccc(S(=O)(=O)NCC(c2cccnc2)N2CCN(C)CC2)cc1C (stereo not given) | 0%
14 | O=C(CSc1nnnn1-c1ccccc1)Nc1nsc(-c2ccc(Cl)cc2)n1 | 0%
15 | CN(C)c1oc(-c2ccccc2F)nc1C#N | 1%
16 | O=S(=O)(c1ccc(S(=O)(=O)N(Cc2ccco2)Cc2ccccc2Cl)cc1)N1CCCC1 | 0%
17 | Cc1ccc(NC(=O)c2ccco2)c(NC(=O)c2cccs2)c1 | 0%
18 | CCOc1ccc(N2C(=O)CC(N3CC(C)OC(C)C3)C2=O)cc1 (stereo not given) | 0%
19 | C=C1[C@@H](C)C2[C@H](Cc3ccccc3)NC(=O)[C@]23OC(=O)CC[C@H](O)CCC[C@H](C)C/C=C/[C@H]3[C@@H]1O (stereo not given in full) | 0%
20 | COc1cc(C(=O)N2CCCC(c3nc(-c4cccs4)no3)C2)cc(OC)c1OC (stereo not given) | 0%

Row | Compound | inhibition
21 | CN1CCc2nc(SCCOc3ccccc3)c(C#N)cc2C1 | 0%
22 | O=C(NCCN1CCCCCC1)c1ccc(N2CCCC2=O)cc1 | 1%
23 | N#CC(C(=O)NCCc1ccccc1)c1nc2ccccc2nc1N1CCOCC1 (stereo not given) | 0%
24 | O=C(Nc1ccc(Cl)c(Cl)c1)Nc1cc(C(=O)N2CCOCC2)ccc1N1CCCCC1 | 4%
25 | CCOC(=O)c1oc2ccccc2c1NC(=O)c1cccc(OC)c1OC | 0%
26 | Cc1cccc(CC2CC(=O)N(c3ccccc3)C2=O)c1 (stereo not given) | 0%
27 | CCOC(=O)N1CCC(O)(c2cc(C)c(C)cc2C)CC1 | 3%
28 | CCSc1nnc(-c2cccs2)o1 | 0%
29 | CCCOc1ccc(C2C(C(=O)OC)=CN(CCOC)C=C2C(=O)OC)cc1 | 1%
30 | CC(=O)c1cc(C#N)c(SCC(=O)OC(C)C)nc1C | 4%
31 | CCOC(=O)CCc1c(C)nc2cc(-c3ccc(F)cc3)[nH]n2c1=O | 0%
32 | O=C(Nc1ccc2c(c1)OCCO2)C1CCN(C(=O)c2ccc(F)cc2)CC1 | 0%
33 | O=c1c2c(-c3ccccc3)csc2nc2n1CCC2 | 0%
34 | CC1CCN(CCCNC(=O)c2coc3nc4ccccc4nc23)CC1 | 1%
35 | O=C(CSc1ccc2nnc(-c3ccccc3)n2n1)N1CCN(c2ccccc2)CC1 | 1%
36 | COC(=O)c1cc(-c2c(C)nn(-c3ccccc3)c2C)n[nH]1 | 0%
37 | Cc1cc2cc(CNC(=O)c3ccc4c(c3)OCO4)ccc2[nH]1 | 0%
38 | O=c1c2ccccc2nc(SCc2nnc(-c3ccccc3Br)o2)n1-c1ccccc1 | 0%
39 | COC(=O)c1cc(S(=O)(=O)N2CCOCC2)c(N2CCOCC2)cc1N1CCOCC1 | 2%
40 | Clc1ccccc1CN1CCc2sccc2C1 | 0%
